Only some compounds are listed: those with a hit (about 7% of all), similar ones and a draw of the others.
BAZ2B inh: BAZ2B (human) inhibition. Potency, µM (doses to about 114 µM), actives largely listed as inhibitors. Q9UIF8. AlphaScreen BAZ2B-H3K14Ac peptide displacement. 4.4% of 360,000 active; also: nearly all actives have a fitted effect of over 60% in size
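Complex of BAZ2B and biotin-H3K14Ac (50 nM apiece) forms over 30 min at RT, then faces library compounds up to 110 uM for another 30 min; AlphaScreen beads added, 20 min dark incubation, luminescence read.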
KAT2A inh: inhibitors of human GCN5L2 histone acetyltransferase. Potency, µM (titrated, usually from 58.9 µM), most hits filed as inhibitors. AID 504327. GCN5L2 HAT assay, ThioGlo1 CoA-SH fluorescence. Q92830. 0.21% of 390,000 active
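Compounds, pin-transferred from DMSO stocks, meet 20nM GCN5L2 for 15 min before the reaction begins with H3(1-25) peptide (75uM) and acetyl-CoA (70uM). Thiol-reactive ThioGlo1 reports CoA release over 20 min at room temperature.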
PLK1 PBD block: inhibitors of human PLK1 polo-box domain binding | Plk1 PBD binding of FITC phosphopeptide, fluorescence polarization | Potency, µM, hits mostly inhibitors | 2.8% of 360,000 active | AID 720504; also: series mostly up to about 57 µM; nearly all actives have a fitted effect of over 65% in size
PI5P4Ka inh: blocks human PI5P4K alpha kinase activity | max response, % | AID 652105 | PI5P4Kalpha enzyme, ADP-Glo luminescence, 60 min; hits give low values | 1.2% of 330,000 active | P48426; active = max response of -50% or lower; inconclusive = between -30% and -50%; inactive = -30% or higher; also: value at the top dose of about 77 µM
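PI5P4Kalpha ADP-Glo assay; 5 microM ATP final; 60 min RT reaction; HEPES pH 7.4/EGTA/CHAPS, 5% DMSO; controls lacking substrate or enzyme; luminescent end-point.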
JMJD2A Tudor: blocks the human JMJD2A Tudor domain; O75164; AlphaScreen JMJD2A-Tudor / H3K4me3 peptide binding; Potency, µM (doses to about 114 µM), most hits filed as inhibitors; 4.4% of 390,000 active; AID 504339; also: nearly all actives have a fitted effect of over 50% in size
HP1b chromo inh: blocks HP1-beta chromodomain binding to methylated histone tails | P83916 | Potency, µM (top dose mostly 114 µM), actives largely listed as inhibitors | AlphaScreen HP1-beta / biotin-H3K9me3 peptide binding | 0.56% of 390,000 active | AID 540317; also: nearly all actives have a fitted effect of over 70% in size
Target sequence (P83916 whole entry, looked up): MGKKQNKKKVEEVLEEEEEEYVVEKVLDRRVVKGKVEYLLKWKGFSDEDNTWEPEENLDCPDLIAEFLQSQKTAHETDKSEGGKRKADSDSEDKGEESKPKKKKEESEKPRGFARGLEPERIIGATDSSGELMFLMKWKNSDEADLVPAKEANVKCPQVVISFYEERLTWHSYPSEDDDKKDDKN
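Compound inhibition of the preformed complex between 50 nM HP1-beta and 50 nM biotinylated H3K9me3 peptide was read by AlphaScreen. Buffer was PBS pH 7.4 with 0.01% Tween-20. Incubations ran 30 min at room temperature, with 10 ug/mL donor/acceptor beads.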
A number is an active result; - = inactive; ? = inconclusive; . = not tested or not shown; [ ] = dose if it differs, or a comment. Unless noted, calls follow the shape of the dose curve; as a rule, active = well fitted curve in the direction sought with a large enough effect; inconclusive = small, poorly fitted or top-dose-only effect, or another doubt; inactive = no such curve, though single readings can be large; an effect the other way counts as inactive or inconclusive.

SMILES | BAZ2B inh | KAT2A inh | PLK1 PBD block | PI5P4Ka inh | JMJD2A Tudor | HP1b chromo inh
CCOC(=O)c1[nH]c2cc(OC)c(OC)cc2c1N | - | - | - | - | 56µM | -
CC(=O)Oc1ccc2oc(-c3ccccc3)c(C(N)=O)c2c1 | - | - | 27µM | - | -[11.4 µM] | -
O=C(CCN1C(=O)/C(=C/c2cccs2)SC1=S)Nc1ccc(C(=O)O)cc1 | 56µM | - | - | - | ? | -
COC(=O)c1[nH]c2cc(OC)ccc2c1NC(=O)CCN1CCN(c2ccccc2)CC1 | - | - | - | - | - | -
COc1ccc2c(c1OC)C(=O)OC2n1c(O)c(N=NC(C)=O)c2ccccc21 (stereo unspecified) | - | - | - | - | - | -
O=[N+]([O-])c1ccc(N/N=C/c2ccc(O)c(O)c2O)c(S(=O)(=O)N2CCOCC2)c1 | 32µM | - | 3µM | -98 | 45µM | 20µM
Cc1ccc(C2=NN(C(=O)CCC(=O)O)C(c3cn(-c4ccccc4)nc3-c3ccc(C)cc3)C2)cc1 (stereo unspecified) | . | ? | ? | - | 50µM | -
COCCOC(=O)c1[nH]c2c(c1C)C(=O)CC(c1ccc(N(C)C)cc1)C2 (stereo unspecified) | ? | - | - | - | ? | -
Brc1ccc(OCCOCCN2CCOCC2)cc1 | - | - | - | . | - | -
N#Cc1cnc(Oc2ccc(Cl)cc2)nc1N | - | - | - | - | - | -
CCCCc1cc(=O)oc2cc(C)cc(OCC(=O)NCc3ccccn3)c12 | - | - | - | - | - | -
Cc1ccc(NS(=O)(=O)c2ccc3c(c2)CC(=O)N3)c(C)c1 | - | 25µM | - | - | - | -
FC(F)(F)c1ccccc1/C=N/n1c(C2CCCCC2)n[nH]c1=S | - | - | 27µM | - | ? | -
C[C@@H]1CN([C@@H](C)CO)C(=O)CCCn2cc(nn2)CO[C@H]1CN(C)S(=O)(=O)c1ccccc1C#N | . | . | - | - | . | .
Cc1cc(N=Nc2ccc(Cl)cc2)cc(CN2CCCC2)c1O | 10µM | - | - | - | 28µM | 20µM
Nc1c(C(=O)Nc2ccccc2Cl)c2ccccn2c1C(=O)c1ccc(Cl)cc1 | - | - | . | . | - | -
CCC(CO)Oc1cc(NCc2ccc(F)cc2)c2ncn(C(C)C)c2c1 (stereo unspecified) | . | - | - | - | 56µM | ?
c1ccc(-c2ccccc2OCCn2cncn2)cc1 | - | - | - | - | - | -
CCN(C(=S)Nc1cccnc1)c1cccc2ccccc12 | ? | - | 27µM | - | - | -
Cc1cc(C)cc(C(=O)N2CCCCC2)c1 | . | . | - | - | - | -
Cc1ccnc2c(N3C(=O)C4C5C=CC(C5)C4(C)C3=O)cccc12 (stereo unspecified) | - | - | - | - | - | -
COc1ccc(OC)c2c(C)cc(N3CCN(C(=O)c4ccc(C)cc4)CC3)nc12 | 50µM | - | - | - | ? | -
Clc1cc(Cl)cc(CN2CCSCC2)c1 | - | - | - | - | - | -
COc1cc(OC)c2c(-c3cccc(-c4ccc(N(C)C)cc4)c3)cc(=O)oc2c1 | . | - | - | - | 10µM | ?
Cc1cc(=O)n2[nH]c(-c3ccsc3-n3c(C)ccc3C)cc2n1 | 45µM | - | - | -86 | -[11.4 µM] | -
CN1CCN(C(=O)C(=O)c2cn(CC(=O)N3CCCCCC3)c3ccccc23)CC1 | . | . | - | - | . | .
COC(=O)c1cc(=O)nc(NN=C2c3ccccc3-c3ccccc32)s1 | . | . | 30µM | - | . | .
Cc1cccc(N=c2c([N+](=O)[O-])nn(-c3ccc(Cl)cc3)n2O)c1 | 10µM | - | - | - | - | -
